# From PubChem BioAssay (EPA / NIEHS)
# Results filed as inconclusive are left out. Active and inactive are the calls of the source. The calls were made as follows: active = hit-call score of the fitted dose curve at least 0.9, where 1 is the maximum; inconclusive = response in the unintended direction; inactive = score below 0.9.
# Biological target: D(1A) dopamine receptor (Homo sapiens) (UniProt P21728)
# Assay: NVS_GPCR_hDRD1: NovaScreen (NVS) G Protein-Coupled Receptor Assay for human Dopamine Receptor D1 (DRD1) (AID 2283269)
# Procedure, shortened: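 Cell-free competition with radioligand, filter-trapped and scintillation-counted 1 h post-dose, using HEK293-derived human D1 preparation. Duplicate single-point testing at 25 uM first, then concentration series for actives; DMSO served as baseline, loss-of-signal scored.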
# Chain of D(1A) dopamine receptor (Homo sapiens) (P21728 whole entry, looked up): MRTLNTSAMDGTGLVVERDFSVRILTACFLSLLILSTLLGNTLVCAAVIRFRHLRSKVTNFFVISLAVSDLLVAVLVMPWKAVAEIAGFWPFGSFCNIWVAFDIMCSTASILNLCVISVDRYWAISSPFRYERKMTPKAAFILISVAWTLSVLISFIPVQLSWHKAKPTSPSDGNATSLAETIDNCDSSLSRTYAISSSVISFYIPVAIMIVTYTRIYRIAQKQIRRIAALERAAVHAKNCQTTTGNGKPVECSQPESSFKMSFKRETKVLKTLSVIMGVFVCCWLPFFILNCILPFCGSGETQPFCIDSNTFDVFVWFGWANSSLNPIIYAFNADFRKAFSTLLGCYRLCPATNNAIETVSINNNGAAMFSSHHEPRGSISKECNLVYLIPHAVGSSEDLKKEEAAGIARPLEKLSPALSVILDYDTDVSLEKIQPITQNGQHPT
SMILES,outcome,AC50
Oc1ccc(Cc2ccc(O)cc2)cc1,inactive,
O=[N+]([O-])c1ccc(Nc2ccccc2)cc1,,8.91 µM (active)
[Cl][Sn]([c]1ccccc1)([c]1ccccc1)[c]1ccccc1,,0.6 µM (active)
CC(C=O)Cc1ccc2c(c1)OCO2 (stereo not given),inactive,
CC(C)(C)c1cc([N+](=O)[O-])cc(C(C)(C)C)c1O,inactive,
O=S(=O)(C(Cl)(Cl)Cl)C(Cl)(Cl)Cl,,13.8 µM (active)
CCCCCCCCCCCCc1cccc(S(=O)(=O)O)c1,,7.44 µM (active)
N#Cc1ccccc1N,inactive,
O=C1C=CC(=O)c2ccccc21,,4.98 µM (active)
OC(Cc1ccccc1Cl)(Cn1[nH]cnc1=S)C1(Cl)CC1 (stereo not given),inactive,
Brc1c(Br)c(Br)c(Oc2c(Br)c(Br)c(Br)c(Br)c2Br)c(Br)c1Br,inactive,
CCCCCCCCCCBr,inactive,
Cc1ccc(OP(=O)(Oc2ccc(C)cc2C)Oc2ccc(C)cc2C)c(C)c1,,14.3 µM (active)
N#CCCC(Br)(C#N)CBr (stereo not given),,11 µM (active)
CCCCCCCCCCCCN(C)C,inactive,

# Biological target: Muscarinic acetylcholine receptor M2 (Homo sapiens) (UniProt P08172)
# Assay: NVS_GPCR_hM2: NovaScreen (NVS) G Protein-Coupled Receptor Assay for human Muscarinic, M2 Receptor (AID 2283273)
# Procedure, shortened: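 Filter-based radiodetection read bound radioligand 1 h after dosing CHO-derived membrane protein. Single-concentration duplicates (25 uM) first, then concentration-response for actives; signal loss versus DMSO scored.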
# Chain of Muscarinic acetylcholine receptor M2 (Homo sapiens) (P08172 whole entry, looked up): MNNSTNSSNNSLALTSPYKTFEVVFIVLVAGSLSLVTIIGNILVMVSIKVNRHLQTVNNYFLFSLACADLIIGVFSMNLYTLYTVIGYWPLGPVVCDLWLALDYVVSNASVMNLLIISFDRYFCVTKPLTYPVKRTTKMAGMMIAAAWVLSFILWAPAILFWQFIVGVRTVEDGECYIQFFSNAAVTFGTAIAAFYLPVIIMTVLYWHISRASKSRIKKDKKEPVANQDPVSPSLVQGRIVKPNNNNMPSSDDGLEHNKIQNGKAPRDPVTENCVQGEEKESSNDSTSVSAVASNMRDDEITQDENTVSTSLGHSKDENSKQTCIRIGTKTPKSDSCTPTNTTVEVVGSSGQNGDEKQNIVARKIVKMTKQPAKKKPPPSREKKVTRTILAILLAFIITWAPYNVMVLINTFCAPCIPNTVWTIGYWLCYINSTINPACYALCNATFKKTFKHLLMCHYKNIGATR
SMILES,outcome,AC50
OCCN(CCO)CCO,inactive,
BrCCCCBr,inactive,
Nc1ccc(N)cc1,,9.36 µM (active)
CCCCCCCCCCCCN(C)C,,22.6 µM (active)

# Biological target: human Thromboxane A2 Receptor (TXA2), TBXA2R (gene 6915) (UniProt P21731)
# Assay: NVS_GPCR_hTXA2: NovaScreen (NVS) G Protein-Coupled Receptor Assay for human Thromboxane A2 Receptor (TXA2) (AID 2283282);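 also: actives reduce bound radioligand signal relative to DMSO baseline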
# Procedure, shortened: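 Screening ran at 25 uM in duplicate, with concentration series for confirmed actives. Each test measures radioligand binding to human platelet protein after 1 h, cell-free, using filter-based scintillation detection of signal loss relative to DMSO.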
# Chain of human Thromboxane A2 Receptor (TXA2), TBXA2R (gene 6915) (P21731 whole entry, looked up): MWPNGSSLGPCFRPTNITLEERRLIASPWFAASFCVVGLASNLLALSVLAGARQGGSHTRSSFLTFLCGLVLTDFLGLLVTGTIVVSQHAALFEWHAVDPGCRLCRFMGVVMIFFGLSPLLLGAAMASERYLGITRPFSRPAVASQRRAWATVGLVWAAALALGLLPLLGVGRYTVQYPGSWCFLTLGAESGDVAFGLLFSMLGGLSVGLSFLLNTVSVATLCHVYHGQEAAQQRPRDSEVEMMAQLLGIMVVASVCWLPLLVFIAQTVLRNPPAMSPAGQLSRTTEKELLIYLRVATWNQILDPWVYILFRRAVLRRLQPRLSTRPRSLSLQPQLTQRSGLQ
SMILES,outcome,AC50
Oc1cccc(-c2ccccc2)c1,inactive,
c1ccc2sc(SNC3CCCCC3)nc2c1,,1.12 µM (active)
Oc1ccc(Cc2ccc(O)cc2)cc1,inactive,
[Cl][Sn]([c]1ccccc1)([c]1ccccc1)[c]1ccccc1,,1.29 µM (active)
CCOP(=S)(OCC)SCS(=O)(=O)C(C)(C)C,inactive,
CCCCCCCCCCCCc1cccc(S(=O)(=O)O)c1,,8.31 µM (active)
O=c1oc2ccccc2c(O)c1C(CC(O)c1ccc(-c2ccc(Br)cc2)cc1)c1ccccc1 (stereo not given),,12.2 µM (active)
CCOP(=O)(OCC)OC(=CCl)c1ccc(Cl)cc1Cl,,0.35 µM (active)
O=C(N[C@H]1CN2CCC1CC2)c1ccc2c(c1)OCCO2,inactive,
O=C(O)COc1cc(Cl)c(Cl)cc1Cl,inactive,
N#CCCC(Br)(C#N)CBr (stereo not given),,0.594 µM (active)
